# Data published in the supplement of paper PMC11417369.
# The full ranking holds about 25,000 sequences; the median of “ln(normalized median fluorescence intensity)” is about 9.3, and the highest 2% start at about 10. Shown is part of a subset that was picked to be rich in the highest values.
# System: PF3D7_0420300 AP2 domain 1 (GST-tagged)
# Assay: gcPBM binding intensity (ln(normalized median fluorescence intensity)); higher = stronger DNA binding
# In short: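 An Agilent 4 × 180k array carrying primer-extended double-stranded 36-bp intergenic genomic probes and negative controls received GST-tagged P. falciparum DNA-binding domains expressed in E. coli, about 25 μg on average, for 1 h. The binding buffer contained 1× PBS, 1% milk, 0.2 mg/ml BSA, 0.5% salmon testes DNA and 0.03% Triton X-100. Binding intensity is the top Masliner-normalised natural-log median intensity across replicate spots of either probe orientation, read after Alexa488 anti-GST antibody staining and a 488 nm scan.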
row,Sequence,gcPBM binding intensity (ln)
1,ATTAATATTTAGACTTGTACATATATAATATATGTC [XGTACX_site3766],9.2
2,ATATAAGTATATCTATGTACATACAATATAAATGTA [XGTACX_site2153],9.09
3,TCAAAAATAAAGATCACACATATATATATATATATA [CACACA_site4381],9.2
4,AATAAAAAAGAATATACACACATAAATATAAAATAT [CACACA_site683],9.9
5,AATACCCAAGGACACACACACACATATATATATATA [CACACA_site8345],10.2
6,TATATACACATATATACACACACATATATATATATA [CACACA_site9127],9.79
7,CACCCATAAATATACACACGCACAACACAAAATAAA [CACACA_site2903],9.73
8,CAAATATATATTTTCTGTACAAATACAATTAATACT [XGTACX_site2694],9.13
9,TTAAATATAAAAAGTAGTACATTTATATTTACCATA [XGTACX_site2962],8.96
10,TGTAGTCTGGAGAAAAGTACATAGTATCTGGTAGCT [XGTACX_site2031],9.32
11,AAAAAAAACATCCTCACACATATATATATATATATA [CACACA_site5166],9.18
12,TATACCTATAAATACACACACATATATAAATAAATA [CACACA_site6730],10
13,AACATACAGAAACACACACACACACCCACACCCACA [CACACA_site493],10.3
14,GAGAAATTTATACATACACACATATAAATATTATAG [CACACA_site7819],9.6
15,TGGGAGCACAGACACACACACACACCCATATATATA [CACACA_site335],10.1
16,TCATAGTATAGACACACACACACACGCATATAAATA [CACACA_site6915],10.2
17,TTTATTTTATCATTTGCACACGCACCCAGACATAAA [CACACA_site4347],9.39
18,TAAATAAATTTATACACACACACACCCATATATATA [CACACA_site849],10.2
19,AAATTTGGCAAACACACACACACACCCACAGAGACA [CACACA_site4490],10.3
20,ATCAAAAGAAAACACACACACATACATATATATATA [CACACA_site3795],10.1
21,TACTTACCAAAATACACACACACACCCAATATATAA [CACACA_site1871],10.1
22,TATATATATATATTATGTACTCATTTATTATCTTTT [XGTACX_site8051],9.36
23,GGGAGAAATTTATACATACACACATATATATATTAT [CACACA_site4039],9.62

row,Sequence,gcPBM binding intensity (ln)
1,AACATATATATATATACATGCATATGAACAACGAAT [TGCATGCA_site93],9.62
2,AAAAAACACGCGCACACACACACACGCGCCCACATA [CACACA_site7106],10.3
3,AAAAAAATAATAAAAAGTACAAAATGTAGAAAATGT [XGTACX_site5018],9.91
4,TACTTACCAAAATACACACACACACTAGATATATAA [CACACA_site5096],10.3
5,CTCTTGTCATTTTGCACACACACATGGATAGGTTAT [CACACA_site5655],10.2
6,CACATACAGATATATACACACAAATATAAATACACA [CACACA_site6512],9.98
7,AAAATTGTTATTTTATGTACTTATATTTATTTATTT [XGTACX_site3478],9.53
8,AAAAAGGGTATTATTACACACACGTAAATATTAATA [CACACA_site101],9.61
9,ATTCATATGAAACACACACACACACCCATAAAAAAA [CACACA_site3246],10.1
10,TGATGATATAAAAACACACACATATAATATAATACT [CACACA_site1208],10
11,ATATTTACTCACGTCTTGCACTGAGCAAGCATTATA,9.02
12,GTAGAGCATAATAAAACACACACATACATACATATA [CACACA_site8217],9.84
13,CTTATATTAAAACACACACACGCACAAAACAGAAAT [CACACA_site1462],10.2
14,TATATATATATATGTACACACACACCGATAAATAAA [CACACA_site8041],9.99
15,TGTAAGAAATTGAGCGCACACATACATCTGTGGGAT [CACACA_site4945],9.55
16,AGTATTCACTTAATATGTACATATTTATTATAAGAG [XGTACX_site3434],9.11
17,AATTAATAACAAAATAAACACACATATATAAATACA [CACACA_site8456],9.84
18,TATAATAAATCAAATGCACACACACTAATAAAAAAA [CACACA_site7937],10.1
19,TATGCAAGGAACCACACACACACACCGAAATGTATA [CACACA_site4573],10.1
20,TATAATCATATTAAGGGTACATATGTGTAAATATTT [XGTACX_site6018],9.23
21,TTTGTTATGGTTTTCTCACACATATATATATATATA [CACACA_site4617],9.5
22,AAAAAAAACAGACACACACACAAATATATAAAAATA [CACACA_site1172],10
23,TATATAAATATACACCCACACACATATATATATATA [CACACA_site9247],9.63

row,Sequence,gcPBM binding intensity (ln)
1,AACATATACACGAACACACACACATATATATATATA [CACACA_site502],10.1
2,ATATTGTAAGTAAACACACACACATCTATAGGTATA [CACACA_site6462],9.96
3,AAAAATTAAAATATTATAGTTGAAACTTTTATAAAT [TGCATGCA_negctrl_site454],8.81
4,TATATATATATACCAACACACATACAGATATATATA [CACACA_site5060],9.7
5,AAAAAAAAAAAAAAATGTACATATATATATATATTA [XGTACX_site7330],8.98
6,TAAAAAAAAACAGAAACACACATTATTCATATATAT [CACACA_site2049],9.77
7,AAAACATACCTATATACACACATATAAATATAAATA [CACACA_site6956],9.71
8,TACATGCAAAAAATTCCACACACACCCCCACATATA [CACACA_site8329],10.2
9,AAAAAAAAAAAAAACACACACATACAGACAAAAATG [CACACA_site83],10.1
10,AGTATACGCAGACACACACACACATATATATATATA [CACACA_site1735],9.98
11,TTTTTTGTTAAGTTGGTGCAAACAATAGTTATTGAC,8.95
12,AAAAAAAATATGAAAACACACATATATAAATAAATA [CACACA_site113],9.55
13,TATTTTATAATTTACCGTACATTAATTGTATTATTA [XGTACX_site5722],9.33
14,AATATTATTTAGGAGCGTACGTTTTATTTACATATT [XGTACX_site5188],9.4
15,AATAAATATAAATACACACCCATATAAATATAAATA [CACACA_site7264],9.85
16,AAAAAAAAAAAAAACACACACATATATATATATATA [CACACA_site1891],9.55
17,ATAGTATACAGACACACACACACACCGATATATATA [CACACA_site8511],10.3
18,CATTATAAGAAACACACACACATATATATATATATA [CACACA_site1051],9.73
19,AAAAAAAACAGACACACACACATACACATACATACA [CACACA_site2857],10.2
20,AGAAAGAAAGAATACACACACACATATATAAATATC [CACACA_site7716],10.2
21,TCTCATAGTAGACACACACACACACGCACATATATA [CACACA_site6916],10.4
22,GTTCATAAATTAAACACACACACACCGCTGGATACC [CACACA_site5779],10.1
23,ACATATACAAGACACACACACAACGTTTTAATAAAT [CACACA_site7017],10.2

row,Sequence,gcPBM binding intensity (ln)
1,AAGAAAATTGTCTGAAGTACAAAACATTAATAATAT [XGTACX_site4864],9.27
2,ATTCATTCATATGTTACACACACACCCACCCATAAA [CACACA_site9066],10.2
3,ATTTATACATATAAACGTACATACATATATAATATT [XGTACX_site2969],9.3
4,TCTCATAGTAAACACACACACACACCCACATATATA [CACACA_site5034],10.3
5,TTTTATATATATTATACACACAAGGAAAAAAAAAAA [CACACA_site3677],9.53
6,GATATTAAAATATGTAGTACACATATTATATCATAT [XGTACX_site4167],9.18
7,TATATACACAGACACACACACACATACACGCACATA [CACACA_site6909],10.3
8,AGCACAGACGGACACACACACACACCCACAGACACA [CACACA_site4358],10.2
9,AGAAGCATACATCAAGCACACACACCCACACCCACA [CACACA_site8014],9.99
10,CATATAAATAAATACACACACACACGCCTTATAATT [CACACA_site7830],10.2
11,TATATTTTATATATGGTGCAACTTTTATTTAAATAA,8.77
12,TTTTTAAAAAAAAATAGAGAGTCAAAGTATGTGGCG [CACACA_negctrl_site194],9.32
13,TACACAAGCGGACACACACACATATATATATATATA [CACACA_site4832],9.81
14,ATAGACAGCGCACAAACACACAAACACGCACGCACA [CACACA_site6349],9.6
15,TTTATTAATAAACACACACACACACCCAAAATAAAA [CACACA_site7966],10.2
16,AACATAAAAAAAATATGTACATATATAATATATATA [XGTACX_site3764],9.29
17,AAAATGAATATAATGACGCACACTTAAAATTGTTAA [CACACA_site2509],9.29
18,AAACCGTGGGAGCACACACACACACCCACCCATATA [CACACA_site332],10.2
19,TACACGCTAAAATACACACACACACCCACATATATA [CACACA_site4153],10.2
20,AAAACAAATAGACACGCACACAAAAAAAAAAAAAAA [CACACA_site801],9.33
21,CATATCATTGATTATAGTACACATACCATTTTTTAT [XGTACX_site6572],9.45
22,CGTATGTATATATATATACACACTTCTGTGATACGA [CACACA_site1949],9.33
